Bioassay records as filed in PubChem BioAssay.
Compounds with a hit are over-represented: about 3.7% of the library has one in this group of screens.
Nrf2 inh: inhibitors of Nrf2 signaling. AID 504444. Potency, µM (doses to about 46 µM), actives largely listed as inhibitors. A549 ARE-Fluc reporter, luciferase luminescence, 18-24 h. 360,000 compounds, 2.1% hits; also: nearly all actives have a fitted effect of over 60% in size
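A549 ARE_Fluc cells (5000/well, 5% FBS OPTI-MEM) pre-incubated 2 h, then treated with compounds 18-24 h at 37C/5% CO2 in concentration-response. CellTiter-Fluor viability read first; BugLite luciferase luminescence after 15 min at room temperature gives Nrf2 activity.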
ELG1 repair inh: inhibitors of ELG1-dependent DNA repair in HEK293T cells; HEK293T ELG1-luciferase reporter, luminescence, 16 h; DNA damage induced by 5-fluorouridine; Potency, µM (doses to about 46.1 µM), hits mostly inhibitors; AID 504467; 330,000 compounds, 2.3% hits; also: nearly all actives have a fitted effect of over 55% in size
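Reporter activity after DNA damage by 5-fluorouridine is monitored. Compound-treated cells incubate 16 hr at 37 °C, then ONE-Glo is added for 30 min before luminescence reading.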
A549 viability: A549 cytotoxicity, counter-screen for Nrf2 inhibitors; A549 ARE-Fluc cells, CellTiter-Fluor viability, 18-24 h; 390,000 compounds, 0.16% hits; Potency, µM (titrated, usually from 46 µM), usual class: inhibitors
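A549 ARE-Fluc cells in 5% FBS OPTI-MEM, 5000 cells/well, rested 2 h then exposed to compounds in concentration-response for 18-24 h at 37 °C. Viability by CellTiter-Fluor fluorescence (Ex 405/Em 525) after 30 min; luciferase luminescence (BugLite, 15 min, RT) read afterwards.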
Nrf2 ARE act: activates Nrf2 signaling; AREc32 ARE-luciferase reporter (MCF7-derived line), luminescence, 24 h; 410,000 compounds, 0.31% hits; AID 624171; Potency, µM (series often up to 46.1 µM), most hits filed as activators; also: nearly all actives have a fitted effect of over 65% in size
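Nrf2 activation is followed as ARE-luciferase induction in the AREc32 line after one day of compound treatment; luminescence is read with Steady-Glo.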
Each line names hits and unclear results; the compound was inactive in the other large screens. Calls follow the shape of the dose curve; as a rule, active = well fitted curve in the direction sought with a large enough effect; inconclusive = small, poorly fitted or top-dose-only effect, or another doubt; inactive = no such curve, though single readings can be large; an effect the other way counts as inactive or inconclusive.

Cc1ccc(NC(=O)C2CCN(S(=O)(=O)c3ccc(N4CCCC4=O)cc3)CC2)cc1Cl	Nrf2 inh 10µM, ELG1 repair inh inconclusive
O=c1c(Sc2ccccc2)c(C(F)(F)F)[nH]n1-c1ccccc1	Nrf2 inh 20.6µM, ELG1 repair inh inconclusive, A549 viability inconclusive
c1ccc(-c2nnc(SCc3nc4ccccc4[nH]3)n2Cc2ccco2)cc1	ELG1 repair inh 21µM
Cc1ccc(C(=O)Nc2nnc([C@H]3C[C@H](O)[C@@H](CO)O3)s2)cc1	none (no result: Nrf2 inh, ELG1 repair inh, A549 viability)
CCC(O)(CC)C(=O)N/N=C/c1cc(Br)cc(Br)c1O	ELG1 repair inh 23.1µM
CCCc1nc2ccccc2c(C(=O)OCC(=O)Nc2cccc(S(=O)(=O)N3CCOCC3)c2)c1CC	Nrf2 inh inconclusive, ELG1 repair inh 25.9µM, A549 viability inconclusive
COc1ccc2[nH]c(=O)c(CN(CC3CCCO3)C(=O)Nc3ccc(F)cc3)cc2c1 (stereo not drawn)	Nrf2 inh inconclusive, ELG1 repair inh 7.3µM
CCc1ccc(C(=O)N2CCN(c3ccc(NC(=O)c4cccnc4)cc3)CC2)cc1	ELG1 repair inh 23.1µM
COCCCNc1oc(-c2ccc(COc3ccc(Cl)cc3)o2)nc1C#N	Nrf2 inh 23µM (no result: ELG1 repair inh)
COc1ccc(C(=O)NC=C2C(=O)OC(C)(C)OC2=O)cc1	none
C/C(=N\N1CCN(Cc2ccc(Cl)cc2)CC1)c1ccc([N+](=O)[O-])cc1	Nrf2 inh inconclusive, ELG1 repair inh 16.4µM
O=C(C[C@H]1C/C=C\C[C@H](Cc2ccc(F)cc2)C(=O)O[C@@H](c2ccccc2)CNC1=O)N[C@H](CO)Cc1ccccc1	ELG1 repair inh inconclusive, A549 viability inconclusive
O=C(C[n+]1cccc2ccccc21)c1ccc(Cl)cc1	none
C=CCc1ccccc1OCC(O)CN1CCN(CCN2C(=O)c3cccc4cccc(c34)C2=O)CC1 (stereo not drawn)	ELG1 repair inh 20.6µM
Nc1cnc(Nc2ccc(Br)cc2)nc1N	Nrf2 inh inconclusive, ELG1 repair inh inconclusive
COc1ccc(NC(=O)CCCOc2ccc(Cl)c(C)c2)cc1S(=O)(=O)N1CCOCC1	Nrf2 inh 18µM, ELG1 repair inh inconclusive, A549 viability inconclusive
COc1ccccc1N1CCN(C(=O)c2cccc3c(=O)c(C)c(-c4ccccc4)oc23)CC1	ELG1 repair inh 21µM
O=C(Cn1ccc2cc(S(=O)(=O)N3CCCCCC3)ccc21)NCCc1ccc(Cl)cc1	Nrf2 inh 25.9µM (no result: ELG1 repair inh)
Cc1c(C(=O)N2CCN(c3ccccc3)CC2)sc2ncnc(N3CCN(c4ccccn4)CC3)c12	Nrf2 inh inconclusive
O=C(NCc1cccnc1)c1ccc(-c2cc(Cl)ccc2Cl)o1	ELG1 repair inh 23.1µM
Cc1c(C(=O)NCCN(C)C)oc2ccc(S(=O)(=O)N3CCC4(CC3)OCCO4)cc12	none
O=C(Cn1c(-c2cccs2)cc2cc(Cl)ccc21)N1CCCCC1	none (no result: ELG1 repair inh)
COc1ccc(CNc2cccc3[nH]c(C(F)(F)F)nc23)cc1	Nrf2 inh inconclusive, ELG1 repair inh inconclusive
CCOc1ccc(Nc2ncnc3ccc([N+](=O)[O-])cc23)cc1	ELG1 repair inh 9.2µM
Cc1sc2nc(CN(C(=O)NC3CCCCC3)C3CCCC3)[nH]c(=O)c2c1C	ELG1 repair inh 20.6µM
CCCCn1c(SCC(=O)NCc2ccco2)nc2c(sc3ccccc32)c1=O	none
CC(=O)Nc1c(Cl)cc(Cl)c2c1Cc1cc(Cl)ccc1-2	none (no result: ELG1 repair inh)
COc1ccc(NCc2cc3cc4c(cc3n(CC(=O)Nc3ccc(C)cc3)c2=O)OCO4)cc1	none (no result: ELG1 repair inh)
Cc1cc2c(s1)c1cnn(Cc3ccc(F)c(F)c3)c(=O)c1n2C	none (no result: ELG1 repair inh, Nrf2 ARE act)
CCCCN(C)S(=O)(=O)c1ccc(C(=O)Nc2nnc(C3=COCCO3)o2)cc1	Nrf2 inh inconclusive, ELG1 repair inh 14.6µM
CC(=O)Nc1ccc(NC(=O)CCCc2ccccc2)cc1	ELG1 repair inh inconclusive
O=C(COCc1cc(-c2ccc(F)cc2)on1)Nc1cccc(C(F)(F)F)c1	none (no result: ELG1 repair inh)
